Consider 1 sequence from article PMC7862700, “An all-to-all approach to the identification of sequence-specific readers for epigenetic DNA modifications on cytosine”.

Assay in all cases: DAPPL (digital affinity profiling via proximity ligation, sequencing); 10 mM Tris-HCl pH 7.5, 50 mM NaCl, 1 mM DTT, 4% glycerol, room temperature, 30 min; GST-TFs on glutathione beads, 16-mer random dsDNA library, 0.1% formaldehyde crosslink after washing; high values mean tight binding
Assay [1] has as its target T1, FEV (Homo sapiens, UniProt Q99581 1-238).
T1 sequence: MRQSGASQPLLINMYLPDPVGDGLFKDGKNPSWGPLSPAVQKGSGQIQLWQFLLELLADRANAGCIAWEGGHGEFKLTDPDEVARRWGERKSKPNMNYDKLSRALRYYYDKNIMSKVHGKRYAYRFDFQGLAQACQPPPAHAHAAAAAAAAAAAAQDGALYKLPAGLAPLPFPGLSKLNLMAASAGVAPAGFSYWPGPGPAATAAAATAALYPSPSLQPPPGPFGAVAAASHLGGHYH
To be noted: protein: recombinant; tags: N-terminal GST; dsDNA, one strand shown. The method, boiled down: (§1)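 Binding signal is given per hexamer as its read frequency for a factor divided by its frequency in the tag-only sample. GST-fused human transcription factors were expressed in yeast, captured on glutathione beads, barcoded with DNA and pooled with that sample, then incubated with 200 nmole of a 16-mer random double-stranded DNA library in Tris/NaCl/DTT/glycerol buffer for 30 min at room temperature. The pools were then washed, crosslinked, proximity-ligated, amplified by PCR and sequenced on an Illumina NextSeq500.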

Assay [2] deals with ETV5 (Homo sapiens, UniProt P41161 1-510). The note with it: protein: recombinant; tags: N-terminal GST; dsDNA, one strand shown. The method, boiled down: as §1
Sequence of ETV5 (P41161 whole entry): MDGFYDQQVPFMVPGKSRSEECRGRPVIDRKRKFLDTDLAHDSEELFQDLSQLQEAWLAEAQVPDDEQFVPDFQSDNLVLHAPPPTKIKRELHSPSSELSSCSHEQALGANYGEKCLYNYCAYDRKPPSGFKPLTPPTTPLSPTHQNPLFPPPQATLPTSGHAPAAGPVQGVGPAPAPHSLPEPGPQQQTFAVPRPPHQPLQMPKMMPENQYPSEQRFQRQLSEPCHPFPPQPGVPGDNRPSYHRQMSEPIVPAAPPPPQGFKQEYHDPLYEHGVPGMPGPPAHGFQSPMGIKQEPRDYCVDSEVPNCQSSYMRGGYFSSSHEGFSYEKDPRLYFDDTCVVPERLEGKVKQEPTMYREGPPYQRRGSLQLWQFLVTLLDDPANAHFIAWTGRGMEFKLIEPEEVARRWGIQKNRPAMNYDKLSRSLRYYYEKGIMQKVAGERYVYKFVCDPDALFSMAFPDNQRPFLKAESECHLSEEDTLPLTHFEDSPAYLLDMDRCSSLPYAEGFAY
Assay [3] has as its target HSF1 (Homo sapiens, UniProt Q00613 1-529). The note with it: protein: recombinant; tags: N-terminal GST; chain copies: 3; dsDNA, one strand shown. The method, boiled down:
as §1

Assay [4] concerns the target T2, SPIC (Homo sapiens, UniProt Q8N5J4 1-248).
T2 sequence: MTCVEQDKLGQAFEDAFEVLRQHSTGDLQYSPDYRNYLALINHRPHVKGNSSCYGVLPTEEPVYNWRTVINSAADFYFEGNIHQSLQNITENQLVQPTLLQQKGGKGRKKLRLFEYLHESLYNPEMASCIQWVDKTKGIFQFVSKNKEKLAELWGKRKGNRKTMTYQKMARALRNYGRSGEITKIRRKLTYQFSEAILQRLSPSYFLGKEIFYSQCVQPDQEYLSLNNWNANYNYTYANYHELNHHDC
To be noted: protein: recombinant; tags: N-terminal GST; dsDNA, one strand shown. The essentials: as §1

Assay [5] deals with ELF4 (Homo sapiens, UniProt Q99607 1-663). To be noted: protein: recombinant; tags: N-terminal GST; dsDNA, one strand shown. The essentials: as §1
Sequence of ELF4 (Q99607 whole entry): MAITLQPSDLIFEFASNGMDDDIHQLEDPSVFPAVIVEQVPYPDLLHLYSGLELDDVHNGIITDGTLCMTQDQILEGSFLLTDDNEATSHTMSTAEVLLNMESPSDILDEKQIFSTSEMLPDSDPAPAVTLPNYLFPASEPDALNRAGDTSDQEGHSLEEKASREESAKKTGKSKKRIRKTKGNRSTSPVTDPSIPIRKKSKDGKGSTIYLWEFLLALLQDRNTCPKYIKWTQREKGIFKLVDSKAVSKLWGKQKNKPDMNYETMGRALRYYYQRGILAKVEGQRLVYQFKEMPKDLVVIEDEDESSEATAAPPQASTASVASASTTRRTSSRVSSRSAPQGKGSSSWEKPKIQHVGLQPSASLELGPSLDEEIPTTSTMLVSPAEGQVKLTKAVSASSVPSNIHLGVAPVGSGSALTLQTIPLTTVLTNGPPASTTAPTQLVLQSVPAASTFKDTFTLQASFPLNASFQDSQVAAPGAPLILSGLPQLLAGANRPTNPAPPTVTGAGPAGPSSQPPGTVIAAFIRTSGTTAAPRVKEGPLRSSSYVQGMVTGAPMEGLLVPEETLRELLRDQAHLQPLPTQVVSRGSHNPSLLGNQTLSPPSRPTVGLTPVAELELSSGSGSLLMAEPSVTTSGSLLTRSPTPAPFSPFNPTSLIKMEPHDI
The target in assay [6] is T3, ELK4 (Homo sapiens, UniProt P28324-2 1-405).
T3 sequence: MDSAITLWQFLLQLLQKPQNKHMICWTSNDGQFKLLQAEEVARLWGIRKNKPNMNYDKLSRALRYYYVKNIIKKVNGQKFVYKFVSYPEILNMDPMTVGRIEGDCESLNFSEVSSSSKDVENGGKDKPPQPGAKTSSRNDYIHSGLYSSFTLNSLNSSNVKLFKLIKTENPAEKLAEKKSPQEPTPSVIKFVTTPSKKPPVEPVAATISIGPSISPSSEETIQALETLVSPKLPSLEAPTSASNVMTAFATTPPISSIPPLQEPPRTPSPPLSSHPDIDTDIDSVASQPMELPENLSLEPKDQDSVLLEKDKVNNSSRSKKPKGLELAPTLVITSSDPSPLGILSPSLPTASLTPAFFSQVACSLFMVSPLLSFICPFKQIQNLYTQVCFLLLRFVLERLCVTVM
The note with it: protein: recombinant; tags: N-terminal GST; dsDNA, one strand shown. The essentials:
as §1

The target in assay [7] is T4, ETV2 (Homo sapiens, UniProt O00321 1-342).
T4 sequence: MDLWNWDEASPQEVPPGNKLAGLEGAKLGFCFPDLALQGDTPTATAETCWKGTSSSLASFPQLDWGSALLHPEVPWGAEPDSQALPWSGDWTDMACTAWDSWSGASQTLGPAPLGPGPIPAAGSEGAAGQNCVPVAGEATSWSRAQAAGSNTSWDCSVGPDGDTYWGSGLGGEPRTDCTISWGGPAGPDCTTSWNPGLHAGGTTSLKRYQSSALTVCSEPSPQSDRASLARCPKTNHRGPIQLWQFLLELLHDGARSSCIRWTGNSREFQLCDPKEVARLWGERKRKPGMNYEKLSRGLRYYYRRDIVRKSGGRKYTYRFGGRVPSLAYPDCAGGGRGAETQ
To be noted: protein: recombinant; tags: N-terminal GST; dsDNA, one strand shown. The method, boiled down:
as §1

Assay [8] has as its target T5, ELF3 (Homo sapiens, UniProt P78545 1-371).
T5 sequence: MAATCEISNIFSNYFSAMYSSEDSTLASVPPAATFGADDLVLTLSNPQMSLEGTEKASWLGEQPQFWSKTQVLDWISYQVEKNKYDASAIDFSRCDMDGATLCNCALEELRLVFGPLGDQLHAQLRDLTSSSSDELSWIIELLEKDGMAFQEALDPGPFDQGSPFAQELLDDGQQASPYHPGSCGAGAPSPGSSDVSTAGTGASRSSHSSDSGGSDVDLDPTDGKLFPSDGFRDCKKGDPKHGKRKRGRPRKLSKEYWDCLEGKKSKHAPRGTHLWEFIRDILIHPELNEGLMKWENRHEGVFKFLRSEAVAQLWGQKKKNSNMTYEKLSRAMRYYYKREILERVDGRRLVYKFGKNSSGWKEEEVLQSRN
To be noted: protein: recombinant; tags: N-terminal GST; dsDNA, one strand shown. The method, boiled down: as §1

The target of assay [9] is CRX (Homo sapiens, UniProt O43186 1-299). To be noted: protein: recombinant; tags: N-terminal GST; dsDNA, one strand shown. The method, boiled down: as §1
Sequence of CRX (O43186 whole entry): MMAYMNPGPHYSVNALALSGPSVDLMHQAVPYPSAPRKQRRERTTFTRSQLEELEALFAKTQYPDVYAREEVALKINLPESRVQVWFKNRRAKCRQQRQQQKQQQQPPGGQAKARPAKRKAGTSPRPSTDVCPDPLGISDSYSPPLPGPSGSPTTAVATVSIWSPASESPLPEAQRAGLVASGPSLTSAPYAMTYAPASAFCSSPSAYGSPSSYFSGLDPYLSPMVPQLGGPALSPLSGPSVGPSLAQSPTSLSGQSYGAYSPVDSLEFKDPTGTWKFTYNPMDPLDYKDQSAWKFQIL
Assay [10] deals with ETV1 (Homo sapiens, UniProt P50549 1-477). The note with it: protein: recombinant; tags: N-terminal GST; dsDNA, one strand shown. The method, boiled down: as §1
Sequence of ETV1 (P50549 whole entry): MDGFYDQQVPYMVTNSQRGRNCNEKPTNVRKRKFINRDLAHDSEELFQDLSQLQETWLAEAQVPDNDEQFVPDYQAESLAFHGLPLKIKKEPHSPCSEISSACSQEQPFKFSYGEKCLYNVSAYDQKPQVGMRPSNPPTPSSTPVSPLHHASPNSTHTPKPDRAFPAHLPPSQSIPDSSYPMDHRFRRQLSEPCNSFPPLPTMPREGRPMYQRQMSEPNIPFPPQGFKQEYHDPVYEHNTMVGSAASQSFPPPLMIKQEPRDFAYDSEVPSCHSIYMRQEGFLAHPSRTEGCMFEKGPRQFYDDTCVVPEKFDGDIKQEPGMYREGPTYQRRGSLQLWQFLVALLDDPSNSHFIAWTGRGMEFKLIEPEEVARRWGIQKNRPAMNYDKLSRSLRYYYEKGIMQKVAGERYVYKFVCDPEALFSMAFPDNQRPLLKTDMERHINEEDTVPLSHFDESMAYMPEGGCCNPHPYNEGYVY
In assay [11] the target is T6, ERF (Homo sapiens, UniProt P50548 1-548).
T6 sequence: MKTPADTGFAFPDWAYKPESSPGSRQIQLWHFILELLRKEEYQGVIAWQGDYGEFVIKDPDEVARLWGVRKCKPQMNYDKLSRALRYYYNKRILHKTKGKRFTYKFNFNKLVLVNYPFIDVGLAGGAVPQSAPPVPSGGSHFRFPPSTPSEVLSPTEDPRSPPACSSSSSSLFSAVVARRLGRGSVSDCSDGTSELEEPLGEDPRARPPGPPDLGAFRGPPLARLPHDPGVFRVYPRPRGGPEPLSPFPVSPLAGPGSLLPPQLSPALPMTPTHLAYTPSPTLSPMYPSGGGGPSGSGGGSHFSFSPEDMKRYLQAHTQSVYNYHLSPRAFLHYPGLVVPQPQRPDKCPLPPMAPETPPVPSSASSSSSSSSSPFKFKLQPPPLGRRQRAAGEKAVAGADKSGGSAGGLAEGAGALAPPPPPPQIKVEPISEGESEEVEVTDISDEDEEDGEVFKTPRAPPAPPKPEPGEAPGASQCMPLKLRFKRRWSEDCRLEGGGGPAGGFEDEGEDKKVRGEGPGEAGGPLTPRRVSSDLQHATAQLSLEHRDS
The note with it: protein: recombinant; tags: N-terminal GST; dsDNA, one strand shown. The essentials:
as §1

Assay [12] addresses T7, ETV3L (Homo sapiens, UniProt Q6ZN32 1-361).
T7 sequence: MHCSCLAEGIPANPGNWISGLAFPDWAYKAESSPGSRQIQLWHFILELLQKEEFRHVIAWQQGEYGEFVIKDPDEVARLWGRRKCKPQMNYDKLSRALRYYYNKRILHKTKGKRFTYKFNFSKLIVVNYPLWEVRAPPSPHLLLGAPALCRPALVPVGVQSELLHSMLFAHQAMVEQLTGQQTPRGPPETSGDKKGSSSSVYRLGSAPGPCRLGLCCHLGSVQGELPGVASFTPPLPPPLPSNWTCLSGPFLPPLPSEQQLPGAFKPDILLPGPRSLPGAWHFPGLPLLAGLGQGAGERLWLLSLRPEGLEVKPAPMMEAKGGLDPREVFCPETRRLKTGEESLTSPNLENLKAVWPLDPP
To be noted: protein: recombinant; tags: N-terminal GST; dsDNA, one strand shown. The essentials:
as §1

In assay [13] the target is T8, ETS2 (Homo sapiens, UniProt P15036 1-469).
T8 sequence: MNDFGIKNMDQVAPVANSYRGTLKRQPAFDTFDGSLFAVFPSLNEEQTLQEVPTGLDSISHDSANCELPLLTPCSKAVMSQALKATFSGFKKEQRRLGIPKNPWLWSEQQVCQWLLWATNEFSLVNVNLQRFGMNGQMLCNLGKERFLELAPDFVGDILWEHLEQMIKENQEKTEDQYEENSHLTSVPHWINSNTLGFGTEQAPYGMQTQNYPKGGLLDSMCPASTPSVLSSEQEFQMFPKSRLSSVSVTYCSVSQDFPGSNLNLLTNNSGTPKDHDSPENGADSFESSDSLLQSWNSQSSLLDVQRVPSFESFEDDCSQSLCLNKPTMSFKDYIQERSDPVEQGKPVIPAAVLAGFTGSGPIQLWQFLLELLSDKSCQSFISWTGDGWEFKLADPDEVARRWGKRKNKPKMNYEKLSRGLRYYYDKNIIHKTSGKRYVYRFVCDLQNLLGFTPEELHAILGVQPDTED
To be noted: protein: recombinant; tags: N-terminal GST; dsDNA, one strand shown. The essentials:
as §1

In assay [14] the target is T9, SPDEF (Homo sapiens, UniProt O95238 1-335).
T9 sequence: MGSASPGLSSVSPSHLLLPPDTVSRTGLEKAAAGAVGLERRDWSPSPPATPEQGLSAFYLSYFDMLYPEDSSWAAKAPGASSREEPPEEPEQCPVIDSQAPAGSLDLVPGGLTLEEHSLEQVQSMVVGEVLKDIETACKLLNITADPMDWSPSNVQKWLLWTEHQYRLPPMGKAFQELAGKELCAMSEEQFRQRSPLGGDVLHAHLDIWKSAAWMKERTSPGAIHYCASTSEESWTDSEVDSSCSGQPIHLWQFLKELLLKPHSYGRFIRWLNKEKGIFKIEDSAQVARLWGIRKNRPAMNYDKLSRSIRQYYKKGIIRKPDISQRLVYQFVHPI
To be noted: protein: recombinant; tags: N-terminal GST; dsDNA, one strand shown. The essentials:
as §1

Assay [15] has as its target T10, ETV7 (Homo sapiens, UniProt Q9Y603 1-341).
T10 sequence: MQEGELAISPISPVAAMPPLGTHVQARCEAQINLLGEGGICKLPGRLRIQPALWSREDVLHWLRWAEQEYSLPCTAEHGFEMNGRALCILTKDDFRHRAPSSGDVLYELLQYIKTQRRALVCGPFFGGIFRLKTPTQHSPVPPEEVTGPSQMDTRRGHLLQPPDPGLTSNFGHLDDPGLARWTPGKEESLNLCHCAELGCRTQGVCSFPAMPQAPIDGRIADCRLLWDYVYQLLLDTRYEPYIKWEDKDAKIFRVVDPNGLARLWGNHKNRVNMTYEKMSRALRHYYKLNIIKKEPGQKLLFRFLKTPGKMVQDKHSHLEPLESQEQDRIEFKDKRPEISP
To be noted: protein: recombinant; tags: N-terminal GST; dsDNA, one strand shown. The method, boiled down: as §1

In assay [16] the target is T11, ELF5 (Homo sapiens, UniProt Q9UKW6-2 1-255).
T11 sequence: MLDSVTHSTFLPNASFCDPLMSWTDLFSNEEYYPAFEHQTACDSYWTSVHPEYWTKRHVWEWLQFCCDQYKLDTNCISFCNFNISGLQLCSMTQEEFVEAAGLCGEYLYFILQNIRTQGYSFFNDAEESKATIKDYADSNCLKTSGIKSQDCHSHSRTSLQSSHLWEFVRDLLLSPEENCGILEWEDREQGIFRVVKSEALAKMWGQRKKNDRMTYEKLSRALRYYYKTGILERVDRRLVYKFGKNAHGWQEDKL
To be noted: protein: recombinant; tags: N-terminal GST; dsDNA, one strand shown. The essentials: as §1

Assay [17] addresses T12, ETV3 (Homo sapiens, UniProt P41162-2 1-143).
T12 sequence: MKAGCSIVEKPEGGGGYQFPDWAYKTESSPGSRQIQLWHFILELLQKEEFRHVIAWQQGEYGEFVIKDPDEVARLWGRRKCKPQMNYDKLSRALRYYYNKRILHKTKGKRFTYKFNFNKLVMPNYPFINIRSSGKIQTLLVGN
The note with it: protein: recombinant; tags: N-terminal GST; dsDNA, one strand shown. The essentials: as §1

Assay [18] addresses ETV6 (Homo sapiens, UniProt P41212 1-452). To be noted: protein: recombinant; tags: N-terminal GST; dsDNA, one strand shown. The essentials:
as §1

Sequence of ETV6 (P41212 whole entry): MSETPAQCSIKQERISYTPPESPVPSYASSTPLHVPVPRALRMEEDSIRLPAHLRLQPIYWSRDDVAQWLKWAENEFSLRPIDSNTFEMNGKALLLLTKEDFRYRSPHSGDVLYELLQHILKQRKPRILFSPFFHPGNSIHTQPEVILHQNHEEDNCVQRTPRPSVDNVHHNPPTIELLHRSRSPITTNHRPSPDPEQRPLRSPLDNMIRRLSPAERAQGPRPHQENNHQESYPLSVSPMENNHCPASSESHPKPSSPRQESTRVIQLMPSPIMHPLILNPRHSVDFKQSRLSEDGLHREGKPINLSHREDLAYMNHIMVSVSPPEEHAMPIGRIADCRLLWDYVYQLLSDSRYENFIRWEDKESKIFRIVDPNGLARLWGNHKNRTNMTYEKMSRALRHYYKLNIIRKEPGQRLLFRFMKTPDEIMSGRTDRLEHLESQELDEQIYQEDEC
Sequence of HSF1 (Q00613 whole entry): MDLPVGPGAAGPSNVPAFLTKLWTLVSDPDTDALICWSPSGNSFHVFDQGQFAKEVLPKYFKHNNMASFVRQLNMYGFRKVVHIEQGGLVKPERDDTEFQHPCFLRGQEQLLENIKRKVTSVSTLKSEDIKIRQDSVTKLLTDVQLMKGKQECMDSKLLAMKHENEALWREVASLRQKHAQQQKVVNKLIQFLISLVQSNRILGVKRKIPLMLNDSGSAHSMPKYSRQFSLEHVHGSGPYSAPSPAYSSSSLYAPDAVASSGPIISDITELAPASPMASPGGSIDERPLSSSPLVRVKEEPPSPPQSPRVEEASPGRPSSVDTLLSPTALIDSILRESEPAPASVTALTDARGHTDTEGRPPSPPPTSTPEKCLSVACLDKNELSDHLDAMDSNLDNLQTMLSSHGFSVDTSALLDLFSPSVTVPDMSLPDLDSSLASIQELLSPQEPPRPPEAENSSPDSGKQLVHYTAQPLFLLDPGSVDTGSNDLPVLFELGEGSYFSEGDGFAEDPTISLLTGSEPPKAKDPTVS

Consider TCTATC, for which the binding signal was 1.16 fold enrichment (6-mer frequency, TF over GST control) in assay [1]; 1.19 fold enrichment (6-mer frequency, TF over GST control) in assay [2]; 1.43 fold enrichment (6-mer frequency, TF over GST control) in assay [3]; 1.23 fold enrichment (6-mer frequency, TF over GST control) in assay [4]; 1.25 fold enrichment (6-mer frequency, TF over GST control) in assay [5]; 1.24 fold enrichment (6-mer frequency, TF over GST control) in assay [6]. The binding signal was 1.27 fold enrichment (6-mer frequency, TF over GST control) in assay [7]; 1.29 fold enrichment (6-mer frequency, TF over GST control) in assay [8]; 1.32 fold enrichment (6-mer frequency, TF over GST control) in assay [9]; 1.16 fold enrichment (6-mer frequency, TF over GST control) in assay [10]; 1.37 fold enrichment (6-mer frequency, TF over GST control) in assay [11]; 1.27 fold enrichment (6-mer frequency, TF over GST control) in [12]. Also, the binding signal in assay [13] was 1.16 fold enrichment (6-mer frequency, TF over GST control); in assay [14] it was 1.27 fold enrichment (6-mer frequency, TF over GST control); in [15], 1.27 fold enrichment (6-mer frequency, TF over GST control); in assay [16] it was 1.24 fold enrichment (6-mer frequency, TF over GST control); in assay [17], 1.2 fold enrichment (6-mer frequency, TF over GST control); in assay [18] it was 1.32 fold enrichment (6-mer frequency, TF over GST control).
